Reference: the supplement of paper PMC6555819

Legend:
Assay in all cases: PBM binding z-score (relative to random genomic background probes); higher = stronger binding; sequences stand for … in GC…GCGATTGACAGCGTAGAATGAAGG
[1] = tested on: FXR:RXRa (NR concentration 270 nM, RXRa partner concentration 90 nM)
Procedure, shortened: (§1)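 Probes were double-stranded and carried 34-nt variable regions with direct-repeat seeds, single-nucleotide variants, half-site ablations and random human genomic background sequences, printed on custom Agilent 4×180K protein-binding microarrays. Arrays were incubated 1 h with ligand-free nuclear receptor dimers in PBS pH 7.4, 2% milk, 0.02% Triton X-100, 1 mM DTT, 0.2 mg/mL BSA and 0.4 mg/ml salmon testes DNA. Antibodies against each partner (one per run) detected binding, and scanned fluorescence was regression-normalized. Binding z-scores use the random background probes as reference.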

[2] = tested on: LXRa:RXRa (NR concentration 270 nM, RXRa partner concentration 90 nM)
Procedure, shortened: as §1

[3] = tested on: LXRa homodimer (NR concentration 270 nM)
Procedure, shortened: as §1

[4] = tested on: LXRb:RXRa (NR concentration 270 nM, RXRa partner concentration 90 nM)
Procedure, shortened: as §1

[5] = tested on: LXRb homodimer (NR concentration 270 nM)
Procedure, shortened: as §1

[6] = tested on: PPARa:RXRa (NR concentration 270 nM, RXRa partner concentration 90 nM)
Procedure, shortened: as §1

[7] = tested on: PPARg:RXRa (NR concentration 180 nM, RXRa partner concentration 90 nM)
Procedure, shortened: as §1

[8] = tested on: PPARg:RXRa 270nM:90nM, anti-RXR (NR concentration 270 nM, RXRa partner concentration 90 nM)
Procedure, shortened: as §1

[9] = tested on: PPARg:RXRa 30nM:10nM, anti-RXR (NR concentration 30 nM, RXRa partner concentration 10 nM)
Procedure, shortened: as §1

[10] = tested on: PPARg:RXRa 90nM:30nM, anti-RXR (NR concentration 90 nM, RXRa partner concentration 30 nM)
Procedure, shortened: as §1

Sequence | PBM binding z-score [1] | PBM binding z-score [2] | PBM binding z-score [3] | PBM binding z-score [4] | PBM binding z-score [5] | PBM binding z-score [6] | PBM binding z-score [7] | PBM binding z-score [8] | PBM binding z-score [9] | PBM binding z-score [10]
TAGGCTAGGTCATTCAGGGGCCAGTATAGAAAGC | 5.03 | 3.64 | 0.726 | 2.79 | 1.32 | 3.63 | 2.37 | 2.47 | 0.608 | 1.64
TCGAGTAGGTTAGTCGGCGCATTCAGCCAACATA | -0.102 | -0.169 | -0.745 | -0.439 | -1.53 | 0.0972 | -0.358 | 0.362 | 0.699 | 0.562
CAAACTAGGTCACGAAAGGTCCAAGTCGAATGAC | 4.78 | 3.96 | 0.544 | 2.73 | 0.334 | 5.45 | 8.99 | 7.44 | 4.78 | 7.28
TTACCAAGGTGAAAGTCGTTGATCCCTCTGTAGA | 0.729 | 0.757 | -0.418 | 0.587 | -0.747 | 2.1 | 0.615 | 1.61 | 0.371 | 1.12
CAAACTAGGTCAACGGAAGGTCAAAGTCCGCATG | 6.1 | 5.99 | 5.99 | 5.09 | 1.55 | 5.74 | 9.03 | 7.24 | 5.66 | 7.49
CTGACTGGGGCAGAAAGGTTACCATACCATCCGG | 0.933 | 1.01 | 0.207 | 1.5 | -0.293 | 2.65 | 2.32 | 3 | 1.18 | 2.35
CCTACTGGGCCAAAGGTCATTGATTCCAATGCTC | 4.82 | 5.3 | 4.17 | 4.72 | 0.913 | 6.33 | 12 | 10.5 | 10.7 | 11.4
ATATGTAGGTTCTCGGGTCATTCAGTTTGCGCAT | 2.58 | 2.33 | 1.35 | 2.78 | 0.765 | 3.89 | 3.39 | 3.71 | 1.14 | 2.94
CCGACTGGGGCATAAGGTTACGATAAGCCAGCCC | 0.452 | 0.99 | -0.328 | 0.815 | -1.42 | 2.41 | 2.58 | 3.55 | 1.47 | 3.22
ATATGTAGGTTTAGGGTCATTCAGGTTGGTTCGC | 4.11 | 3.91 | 1.71 | 3.97 | 1.36 | 4.59 | 5.96 | 6.54 | 4.91 | 6.7
CCGACTGGGGCAAAGGTTACCAAACTCAGTACGA | 1.54 | 1.78 | 0.0328 | 2.27 | -1.29 | 5.64 | 10.5 | 9.36 | 9.35 | 10.6
